{"source": "PubChem BioAssay (NCATS)", "note": "Inconclusive results are not listed. Calls of active or inactive are those of the source. Calls come from the whole dose curve; as a rule, active = well fitted inhibition curve with a large enough effect; inconclusive = small, poorly fitted or top-dose-only effect; inactive = flat fitted curve, though single readings scatter. Peptide text beside a SMILES is read from it. Potency is the fitted concentration of half-maximal effect.", "data": [{"tested_on": "ATS189", "test": "qHTS profiling for inhibitors of Plasmodium falciparum proliferation (AID 504749); note: nearly all actives have a fitted effect of over 60% in size;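 for activity, negative = inhibition: 0% = DMSO vehicle and full inhibition = artemisinin control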", "conditions": "P. falciparum in erythrocytes, SYBR Green DNA, 72 h; series mostly up to 12.8 µM; activity, negative = inhibition: at the top concentration", "in_short": "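P. falciparum-infected erythrocytes (0.3% parasitemia, 2.5% hematocrit) incubated with compound 72 h at 37 C, 5% CO2. Parasite DNA detected by SYBR Green after lysis, overnight at room temperature; normalised to 0.29 uM artemisinin and DMSO.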", "values": [{"smiles": "CN(C)CCCOC1C(C(O)CO)OC2OC(C)(C)O[C@@H]21", "note": "(stereo partly specified)", "activity, negative = inhibition": "18.3% [at 28.7 µM] (inactive)"}, {"smiles": "CCC(C)C(=O)OC1CCC=C2C=CC(C)C(CCC3CC(O)CC(=O)O3)[C@@H]21", "note": "(stereo partly specified)", "activity, negative = inhibition": "3.98% [at 28.7 µM] (inactive)"}, {"smiles": "CC(=O)OC1CCC2C3CCc4cc(O)ccc4C3CCC12C", "note": "(stereo unspecified)", "activity, negative = inhibition": "9.34% [at 28.7 µM] (inactive)"}, {"smiles": "CC[C@@]12CCCN3CCc4c(n(c5ccccc45)[C@](O)(C(=O)OC)C1)C32", "note": "(stereo partly specified)", "activity, negative = inhibition": "2.97% [at 28.7 µM] (inactive)"}, {"smiles": "NC(C(=O)O)[C@@H]1CC(Cl)=NO1", "note": "(stereo partly specified)", "Potency": "2.82 µM (active)"}, {"smiles": "CN1CC(=O)N=C1N", "activity, negative = inhibition": "7.63% [at 28.7 µM] (inactive)"}, {"smiles": "OCC1OC([S-])[C@H](O)C(O)C1O.[Au+]", "note": "(stereo partly specified)", "activity, negative = inhibition": "-0.24% [at 28.7 µM] (inactive)"}, {"smiles": "CC(C)C1CCC(C(=O)NC(Cc2ccccc2)C(=O)O)CC1", "note": "(stereo unspecified)", "activity, negative = inhibition": "14.6% [at 28.7 µM] (inactive)"}, {"smiles": "CCC(CCC(C)C1CCC2C3CC=C4CC(O)CC[C@@]4(C)C3CC[C@@]12C)C(C)C", "note": "(stereo partly specified)", "activity, negative = inhibition": "11.2% [at 28.7 µM] (inactive)"}, {"smiles": "C[C@]12CCC(=O)C=C1CCC1C2C(=O)C[C@]2(C)C1CC[C@]2(O)C(=O)CO", "note": "(stereo partly specified)", "activity, negative = inhibition": "4.52% [at 28.7 µM] (inactive)"}, {"smiles": "OCC1O[C@H](OC2C(CO)O[C@@](O)(CO)C2O)C(O)C(O)C1O", "note": "(stereo partly specified)", "activity, negative = inhibition": "7.43% [at 28.7 µM] (inactive)"}, {"smiles": "CC1(C)OC2CO[C@]3(COS(N)(=O)=O)OC(C)(C)OC3C2O1", "note": "(stereo partly specified)", "activity, negative = inhibition": "15.2% [at 28.7 µM] (inactive)"}, {"smiles": "CC1(C)OC2CC(=O)OC[C@@]23C1CC(=O)[C@]1(C)C3CC[C@@]2(C)C(c3ccoc3)OC(=O)C3O[C@@]321", "note": "(stereo partly specified)", "activity, negative = inhibition": "5.9% [at 28.7 µM] (inactive)"}, {"smiles": "CCOC(=O)C1=CC(OC(CC)CC)C(NC(C)=O)C(N)C1", "note": "(stereo unspecified)", "activity, negative = inhibition": "5.83% [at 28.7 µM] (inactive)"}, {"smiles": "COC1C=CO[C@@]2(C)Oc3c(C)c(O)c4c(O)c(c5c(nc6cc(C)ccn65)c4c3C2=O)NC(=O)/C(C)=C\\C=CC(C)C(O)[C@@H](C)C(O)C(C)[C@@H](OC(C)=O)C1C", "note": "(stereo partly specified)", "Potency": "12.6 µM (active)"}, {"smiles": "COC(=O)C(Cc1ccccc1)NC(=O)C(N)CC(=O)O", "note": "(stereo not drawn) (H-Asp-Phe-OMe; configuration not given here)", "activity, negative = inhibition": "11.7% [at 28.7 µM] (inactive)"}]}]}
